An excerpt weighted towards active compounds, which were near 3.4% of everything screened.
MITF primary: MITF inhibitors, primary screen, biochemical, AlphaScreen, human; Microphthalmia-associated transcription factor (Homo sapiens), O75030; AlphaScreen MITF homodimerization, bead proximity signal; inhibition, % at 2.6 µM; 650,000 compounds, 0.91% hits; in the data active = inhibition above about 50%;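 also: 0% = vehicle wells with protein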
FBW7 activator: FBW7 E3 ligase activators, primary screen, biochemical, AlphaScreen, human; F-box/WD repeat-containing protein 7 (Homo sapiens), Q969H0; AlphaScreen FBW7–phospho-cyclin E peptide binding, activator screen; normalized activity (activation), % at 26.1 µM; 650,000 compounds, 0.13% hits; AID 1259310, 2017; in the data active = normalized activity above about 1.9%;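 also: purified mutant Fbw7 with reduced substrate affinity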
Target sequence (Q969H0 whole entry, looked up): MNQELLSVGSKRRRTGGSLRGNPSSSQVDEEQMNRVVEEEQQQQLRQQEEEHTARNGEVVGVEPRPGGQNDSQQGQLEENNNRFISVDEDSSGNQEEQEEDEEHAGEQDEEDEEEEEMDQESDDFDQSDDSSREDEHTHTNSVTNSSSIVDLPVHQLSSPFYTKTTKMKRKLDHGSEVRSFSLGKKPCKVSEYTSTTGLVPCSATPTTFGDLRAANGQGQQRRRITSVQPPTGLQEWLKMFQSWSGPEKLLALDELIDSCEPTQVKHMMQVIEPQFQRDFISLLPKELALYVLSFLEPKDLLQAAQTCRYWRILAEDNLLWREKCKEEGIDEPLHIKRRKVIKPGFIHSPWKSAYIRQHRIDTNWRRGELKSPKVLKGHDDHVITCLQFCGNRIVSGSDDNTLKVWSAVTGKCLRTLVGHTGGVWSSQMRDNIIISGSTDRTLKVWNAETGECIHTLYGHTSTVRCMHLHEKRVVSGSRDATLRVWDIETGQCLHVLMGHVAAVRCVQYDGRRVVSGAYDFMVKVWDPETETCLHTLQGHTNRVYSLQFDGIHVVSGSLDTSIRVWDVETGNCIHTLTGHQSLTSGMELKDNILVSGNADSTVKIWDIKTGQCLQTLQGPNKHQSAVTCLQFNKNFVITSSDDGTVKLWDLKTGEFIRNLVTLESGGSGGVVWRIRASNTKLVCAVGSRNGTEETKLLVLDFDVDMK
GPR151 activ: activators of human GPR151, primary screen, cell-based, PathHunter beta-arrestin, luminescence; G-protein coupled receptor 151 (Homo sapiens), Q8TDV0; PathHunter beta-arrestin GPR151 cells; activation, % at 11.2 µM; 650,000 compounds, 1% hits; AID 1508602, 2020; in the data active = activation above about 4.9%;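 also: 0% = median of compound wells and 100% = cells with positive control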
TEAD-YAP inh: TEAD-YAP interaction inhibition, primary screen, TEAD-YAP interaction inhibitor project, luminescence, HEK-TIYL cells. 640,000 compounds, 1.4% hits. inhibition, % at 9.12 µM. AID 1259422, 2018. TEAD-Gal4/YAP UAS-luciferase luminescence; in the data active = inhibition above about 32%;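 also: 0% = median of test compound wells and 100% = reference inhibitor wells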
* = called active by the depositor.

SMILES | MITF primary | FBW7 activator | GPR151 activ | TEAD-YAP inh
CC(C)C(NC(=O)OC(C)(C)C)C(=O)N1CCCC1C(N)=O (stereo not given) | 8.7 | 2.0* | -0.5 | 9.3
CC(C)(C)C1CCc2c(sc3nc(SCCc4ccccc4)nc(N)c23)C1 (stereo not given) | 0.7 | 0.6 | 0.1 | -4.5
Cc1ccc(S(=O)(=O)Nc2ccccc2C(=O)Nc2nc(-c3cccs3)cs2)cc1 | -2.8 | 0.4 | -0.9 | 0.5
Cc1oc2cc(OCCN3CCOCC3)ccc2c(=O)c1-c1ccc(Br)cc1 | -2.7 | 0.1 | 0.6 | 36.8*
O=[N+]([O-])c1cccc(C(Nc2ccccn2)c2ccc3cccnc3c2O)c1 (stereo not given) | 13.9 | -0.2 | -0.6 | 79.1*
Cc1nc2c(c(C)c1CCC(=O)N1CCCCCC1)c(=O)n(C)c(=O)n2C | -0.3 | 0.1 | -0.4 | 50.7*
O=C(COc1ccc(Br)cc1)N/N=C\c1cc([N+](=O)[O-])ccc1O | -4.8 | 0.0 | 0.8 | 18.0
C=CCN1CCN(c2c(Cl)cccc2NC(=O)c2cccc(Br)n2)CC1 | 1.5 | 0.0 | -0.2 | -3.4
O=C1C(C=Nc2ccccc2O)=C(O)c2ccccc21 | 1.0 | -0.3 | -8.1 | 48.9*
Oc1ccc(CCNc2nc(Nc3ccccc3)nc3nc[nH]c23)cc1 | 6.8 | -0.1 | -0.3 | 51.8*
O=C(O)c1c(Cl)nc(Cl)c([N+](=O)[O-])c1Cl | 6.1 | -0.1 | 0.4 | 15.1
Oc1ccc(CCNc2nc(Nc3ccncc3)nc3nc[nH]c23)cc1 | -1.6 | 0.1 | -0.8 | 15.8
COc1ccc(/C=N/NC(=O)c2cn(C)c3ccccc23)cc1O | 5.9 | 0.1 | -0.4 | 32.7*
COc1ccccc1NC(=O)Cn1c(=O)n(Cc2ccc(F)cc2)c(=O)c2cccnc21 | 4.5 | -0.1 | 0.6 | 16.3
COCCNc1ccnc2c(-c3ccc(F)c(Cl)c3)cnn12 | 2.1 | 1.9* | 0.0 | -0.6
CCCOc1c(OC)cccc1C1NC(=S)NC(C)=C1C(=O)OCCOC (stereo not given) | 17.8 | 0.0 | 0.8 | 0.6
O=C(O)c1cccc(COc2ccc(CO)cc2Cl)c1 | 10.6 | 1.1 | -13.0 | 95.0*
Cc1ccc([N+](=O)[O-])cc1N1C(=O)/C(=C\c2ccccc2)N=C1c1ccccc1 | 0.7 | -0.1 | 1.9 | -14.4
CCCS(=O)(=O)c1ncc(Cl)c(C(=O)Nc2ccc(C(=O)OC)cc2)n1 | 5.2 | 0.1 | -1.2 | 42.8*
COc1ccc(CC(=O)Nc2cc(Nc3ccccc3C(=O)NC[C@H](O)C(=O)N(C)C)ccn2)cc1 | 27.4 | -0.1 | 0.1 | -3.0
COc1ccc(Nc2ccnc3c(-c4cccc(CO)c4)cnn23)cn1 | 5.2 | -0.4 | -2.8 | 97.9*
O=[N+]([O-])c1nn(-c2ccc(Cl)cc2)n(O)c1=NC1CC1 | 5.5 | -0.1 | 0.4 | -13.8
Oc1ccc(CCNc2nc(Nc3ccncn3)nc3c2ncn3-c2ccccc2)cc1 | 12.4 | 0.1 | -1.6 | 43.0*
CCOC(=O)c1ccc(CN2C(=O)C(=O)c3cc(OC(F)(F)F)ccc32)o1 | -3.1 | -0.2 | -0.8 | 66.5*
Cc1cncc2cccc(NC3CCCNC3)c12 (stereo not given) | -2.2 | -0.5 | 0.5 | 94.5*
SMILES | MITF primary | FBW7 activator | GPR151 activ | TEAD-YAP inh
Cn1cc(/C=C2/NC(=O)N(c3cccc(Cl)c3)C2=O)c2ccccc21 | 10.1 | 0.1 | 1.8 | 50.4*
Cc1cc(C(=O)CO/N=C/c2ccco2)c(C)n1Cc1ccco1 | -5.4 | -0.1 | 4.4 | 53.0*
COc1ccc(Nc2c(-c3ccccc3)c(=O)c2=O)cc1Cl | 98.5* | -0.2 | 1.2 | 54.8*
O=[N+]([O-])c1ccc(N2N=C(/C=C/c3ccccc3)CC2c2ccccc2)cc1 (stereo not given) | -1.5 | 0.2 | 0.5 | 6.6
CCCNS(=O)(=O)c1ccc2[nH]c3c(c2c1)CCCC3 | 3.6 | -0.2 | 2.0 | 4.7
CC(=O)CCc1ccc(OCCN2CCN(C)CC2)cc1 | 0.5 | 0.0 | 0.5 | -8.2
Cc1cc2nc3ccc(N(C)C)cc3nc2cc1N | 57.8* | 0.0 | -6.1 | 32.4*
COc1ccc(-c2nnc(/C=C/c3cccs3)o2)cc1 | 10.0 | 0.5 | -11.4 | 72.4*
NC(=O)c1ccc2nc(-c3ccccc3)sc2c1 | 0.6 | 0.1 | -10.6 | 73.5*
Cc1cc(C(=O)N2CCOCC2)c(C)o1 | 15.2 | 0.3 | -0.2 | -8.4
CCOC(=O)c1c(N)sc(C(=O)Nc2cc(C(F)(F)F)ccc2Cl)c1C | -0.9 | 0.0 | 1.3 | -18.3
O=C(O)CCC(=O)N(C1CC1)C1CCN(CCc2ccccc2)CC1 | 6.3 | 0.1 | -0.3 | -0.3
O=[N+]([O-])c1cc(O)c2ncccc2c1 | 102.7* | -0.3 | -1.8 | 20.6
CC(C)c1ccc2oc(-c3cc(N)ccc3O)nc2c1 | 11.0 | -0.2 | -3.6 | 63.9*
COc1cc(NC(=O)Nc2cccc(C(C)=O)c2)cc(OC)c1OC | 6.4 | -0.1 | 4.2 | -0.2
O=C(Cc1ccccc1)N(CCCN1CCOCC1)c1nc2ccc(F)cc2s1 | -9.4 | -0.2 | -1.0 | -69.8
Cn1nccc1C(=O)Oc1cccc(/C=N/NC(=O)c2ccccc2O)c1 | 5.6 | 0.1 | -3.1 | 42.3*
Cc1cccc(Nc2nc3nonc3nc2N/N=C\c2cccs2)c1C | 6.2 | -1.6 | 2.7 | 78.7*
Cc1[nH]c(=O)[nH]c(=O)c1S(=O)(=O)NC1CCCCCC1 | -0.3 | 0.1 | -0.7 | 8.9
COc1ccc(-c2cnc(NCCCn3ccnc3)nc2)cc1 | 22.3 | 0.0 | 1.9 | 0.3
O=C1CN(Cc2ccccc2)CC(=O)N1 | 8.5 | 0.0 | 2.1 | 5.8
O=C(CON1C(=O)CCC1=O)N1CCN(c2ccccc2)CC1 | -5.5 | -0.1 | 0.0 | 10.7
Cc1ccc2c(c1)C(C)CC(C)(C)N2C(=O)CN1CCN(C)CC1 (stereo not given) | -3.7 | -0.4 | 2.3 | -2.5
CC(=O)Nc1ccc(NS(=O)(=O)c2ccccc2[N+](=O)[O-])cc1 | 0.3 | -0.2 | -1.1 | 10.7
CSc1cccc(NC(=O)[C@@H]2C[C@H](n3cnnn3)CN2C2CCCCC2)c1 | -12.6 | 0.0 | 0.2 | -1.6
O=C(N/N=C/c1ccc2ccccc2c1)c1ccc(O)cc1O | -6.7 | -0.1 | 2.5 | 36.6*
O=S(=O)(c1ccc(NC(=S)N/N=C/c2ccccc2O)cc1)N1CCOCC1 | 67.8* | -1.1 | -0.2 | 61.4*
O=C(Nc1ccc(-c2nc3ccccc3o2)cc1)C1CCN(C(=O)C2CCCO2)CC1 (stereo not given) | -5.6 | -0.1 | -0.6 | -14.2
CC(C)c1ccc(Nc2nccn3c(-c4ccc(O)cc4)cnc23)cc1 | 5.0 | 0.9 | 2.5 | -9.9
Cc1cc(OCCCN2CC(C)OC(C)C2)ccc1[N+](=O)[O-] (stereo not given) | 43.1 | 0.4 | 3.1 | 8.8

Screens: PubChem BioAssay, The Scripps Research Institute Molecular Screening Center
